In PubChem BioAssay (NCI) one finds growth data, which are given here for 8 molecules.

About 83,000 compounds went through this panel and 20% of them were active in at least one assay; those are over-represented in the sample as a whole.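 Growth was measured after 48 h exposure to one concentration of compound in 96-well plates. Values under 10 count as active.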 A number with no mark means an inactive call. Activity calls are given as the source filed them.

Some test systems named below: SK-MEL-2 melanoma; EKVX NSCLC; SN12C renal; UO-31 renal; TK-10 renal; ACHN renal; CAKI-1 renal; A498 renal; CCRF-CEM leukemia; SR leukemia; RPMI-8226 leukemia; OVCAR-8 ovarian; OVCAR-5 ovarian; OVCAR-4 ovarian; SK-OV-3 ovarian; IGROV1 ovarian; OVCAR-3 ovarian; HS 578T breast; NCI/ADR-RES ovarian.
Holding throughout (experiment): NCI-60 one-dose screen, 48 h (100 = growth as untreated, 0 = no growth, -100 = all killed)
What all share (settings): 10 µM unless noted

On to `CCCCCCCCCCCCCCCCCCOc1ccc(CC(=O)OCC[N+]2(C)CCCC2)cc1`, for which the growth with SK-MEL-2 melanoma was 117%; in the experiment on EKVX NSCLC, 100%; in the experiment with SN12C renal, 97.9%; in the experiment on UO-31 renal, 92.4%; with TK-10 renal, 98.4%; with ACHN renal it was 96.8%. Also, the growth is 84.9% with CAKI-1 renal; 116% with A498 renal; 99.1% with CCRF-CEM leukemia; 101% in the experiment on SR leukemia; 97.6% with RPMI-8226 leukemia; 99.7% in the experiment on OVCAR-8 ovarian. Also, the growth in the experiment on OVCAR-5 ovarian is 97.9%; in the experiment on OVCAR-4 ovarian it was 87.3%; with SK-OV-3 ovarian it was 108%; in the experiment with IGROV1 ovarian, 94.1%; with OVCAR-3 ovarian, 109%; in the experiment with HS 578T breast, 95%. In the experiment with NCI/ADR-RES ovarian, the growth is 106%.

Regarding `c1c[nH]c(CNC2CCCCC2)c1`, the growth with SK-MEL-2 melanoma is 115%; with EKVX NSCLC, 108%; with SN12C renal, 107%; in the experiment with UO-31 renal, 89.8%; with TK-10 renal it was 120%; with ACHN renal it was 98.1%. In addition, the growth in the experiment on CAKI-1 renal was 96.1%; with A498 renal, 91.3%; in the experiment on CCRF-CEM leukemia, 96.6%; in the experiment with SR leukemia it was 144%; with RPMI-8226 leukemia it was 103%; with OVCAR-8 ovarian, 102%. In addition, the growth is 101% in the experiment with OVCAR-5 ovarian; 111% in the experiment on OVCAR-4 ovarian; 102% with SK-OV-3 ovarian; 107% in the experiment with IGROV1 ovarian; 98.1% in the experiment with OVCAR-3 ovarian; 102% with HS 578T breast. Further, the growth with NCI/ADR-RES ovarian is 99.1%.

As for `O=C(c1ccc(Nc2nccc(NCCCCNc3ccnc4cc(Cl)ccc34)n2)cc1)N1CCCCC1`, the growth was 68.7% in the experiment with SK-MEL-2 melanoma; 67.5% with EKVX NSCLC; 67.4% in the experiment on SN12C renal; 73.9% in the experiment with UO-31 renal; 91.5% with TK-10 renal; 37.8% in the experiment on ACHN renal. Moreover, the growth in the experiment on CAKI-1 renal is 86.1%; in the experiment on A498 renal, 68%; in the experiment with CCRF-CEM leukemia it was -11.8% (active); in the experiment on SR leukemia, -27.3% (active); in the experiment with RPMI-8226 leukemia, 8.24% (active); in the experiment on OVCAR-8 ovarian, 23%. In addition, the growth is 91.9% with OVCAR-5 ovarian; 49% in the experiment on OVCAR-4 ovarian; 97.7% in the experiment with SK-OV-3 ovarian; 46.5% in the experiment with IGROV1 ovarian; 36.6% in the experiment with OVCAR-3 ovarian; 65% with HS 578T breast. Also, in the experiment on NCI/ADR-RES ovarian, the growth was 89%.

Regarding `CC(CCc1ccc(Cl)c(Cl)c1)NCc1ccc(C(C)(C)C)cc1` (stereo not given), the growth in the experiment with SK-MEL-2 melanoma was 105%; in the experiment on EKVX NSCLC it was 102%; with SN12C renal, 91.9%; in the experiment with UO-31 renal, 78.6%; in the experiment with TK-10 renal, 78.4%; with ACHN renal, 92.7%. The growth is 85.9% in the experiment on CAKI-1 renal; 90.8% with A498 renal; 77.2% with CCRF-CEM leukemia; -10.5% (active) in the experiment with SR leukemia; 74.5% in the experiment on RPMI-8226 leukemia; 85.8% in the experiment with OVCAR-8 ovarian. In addition, the growth was 91.3% in the experiment on OVCAR-5 ovarian; 93.6% in the experiment on SK-OV-3 ovarian; 90.3% in the experiment on IGROV1 ovarian; 98.2% with OVCAR-3 ovarian; 85.2% in the experiment on HS 578T breast; 86.3% with NCI/ADR-RES ovarian.

On to `COc1ccc2cc(-c3cc(OC)c(OC)c(OC)c3)c(=O)oc2c1`, for which the growth with SK-MEL-2 melanoma was 62.3%; in the experiment with EKVX NSCLC, 54.1%; with SN12C renal, 92.7%; in the experiment with UO-31 renal, 87.7%; with TK-10 renal it was 85.8%; in the experiment with ACHN renal it was 90.1%. For the same molecule, the growth in the experiment with CAKI-1 renal is 79.3%; in the experiment on A498 renal, 53%; with CCRF-CEM leukemia, 74.6%; in the experiment on SR leukemia it was 26.8%; with RPMI-8226 leukemia, 83.6%; with OVCAR-8 ovarian it was 82.8%. For the same molecule, the growth with OVCAR-5 ovarian was 94.2%; in the experiment with SK-OV-3 ovarian, 72%; in the experiment with IGROV1 ovarian it was 82.3%; with OVCAR-3 ovarian, 81.8%; in the experiment with HS 578T breast, 75.5%; in the experiment with NCI/ADR-RES ovarian, 49%.

Regarding `O=C1/C(=C/c2ccc(Br)cc2)C=C(c2ccccc2)N1CCc1ccccc1`, the growth with SK-MEL-2 melanoma was 66%; with EKVX NSCLC it was 40.1%; with SN12C renal, 50.1%; in the experiment with UO-31 renal, 45%; with TK-10 renal it was 12.6%; in the experiment on ACHN renal it was 13%. Further, the growth is 64.3% in the experiment on CAKI-1 renal; 50.8% with A498 renal; 101% with CCRF-CEM leukemia; 58.6% in the experiment with SR leukemia; 101% in the experiment on RPMI-8226 leukemia; 17.7% in the experiment with OVCAR-8 ovarian. For the same molecule, the growth in the experiment on OVCAR-5 ovarian is 66%; with OVCAR-4 ovarian, -17.1% (active); with SK-OV-3 ovarian, 15.4%; in the experiment with IGROV1 ovarian it was 41.9%; with OVCAR-3 ovarian, 42.1%; in the experiment with HS 578T breast, 22.8%. For the same molecule, in the experiment with NCI/ADR-RES ovarian, the growth was 27.8%.

On to `O=C(NCCCNc1cc(-c2cn(-c3ccccc3)nc2-c2cccc(O)c2)ccn1)c1ccc(F)cc1`, for which the growth in the experiment on SK-MEL-2 melanoma was -8.95% (active); in the experiment on EKVX NSCLC, 48.2%; with SN12C renal, 55%; with UO-31 renal, 27.1%; in the experiment with TK-10 renal, 60.4%; in the experiment on ACHN renal, 51.7%. The growth is 12.4% in the experiment with CAKI-1 renal; 29% in the experiment on A498 renal; 22.3% in the experiment with CCRF-CEM leukemia; -26.4% (active) with SR leukemia; -9.31% (active) with RPMI-8226 leukemia; 36.1% with OVCAR-8 ovarian. Also, the growth in the experiment with OVCAR-5 ovarian was 58%; in the experiment on OVCAR-4 ovarian, 39.8%; with SK-OV-3 ovarian, 30.1%; in the experiment with IGROV1 ovarian, 45.8%; with OVCAR-3 ovarian, 38.4%; in the experiment with HS 578T breast it was -16.7% (active). In addition, the growth in the experiment on NCI/ADR-RES ovarian is 19%.

For `O=Cc1ccc(O)c2ncccc12`, the growth in the experiment with SK-MEL-2 melanoma was 71.2%; in the experiment on EKVX NSCLC, 66.1%; with SN12C renal, 35.2%; in the experiment on UO-31 renal it was 34.8%; in the experiment on TK-10 renal, 94%; in the experiment with ACHN renal, 110%. In addition, the growth in the experiment on CAKI-1 renal is 48.6%; in the experiment on A498 renal, 106%; in the experiment with CCRF-CEM leukemia it was -40.7% (active); in the experiment with SR leukemia, -41.3% (active); with RPMI-8226 leukemia, -39.8% (active); with OVCAR-8 ovarian it was 9.03% (active). In addition, the growth was 50.3% in the experiment on OVCAR-5 ovarian; 5.69% (active) in the experiment with OVCAR-4 ovarian; 97.7% in the experiment with SK-OV-3 ovarian; 4% (active) with IGROV1 ovarian; -15.2% (active) in the experiment on OVCAR-3 ovarian; 41.6% in the experiment on HS 578T breast. In addition, the growth in the experiment with NCI/ADR-RES ovarian was -1% (active).
